Assay outcomes from PubChem.
Pf Dd2 growth = blocks in vitro growth of P. falciparum Dd2; Potency, µM (doses to about 28.9 µM), for the others: at the highest dose activity, negative = inhibition, usual class: inhibitors; 4.3% of 120,000 active; P. falciparum Dd2 growth, SYBR Green, 72 h; AID 1347417; active = well fitted inhibition curve with a large enough effect;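 note: plate controls were DMSO vehicle for no effect and reference drug for full effect; nearly all actives have a fitted effect of over 65% in size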
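Infected erythrocytes (Dd2, 0.3% parasitemia, 2.5% hematocrit final) are added to compound in RPMI-1640/Albumax II medium, grown 72 h at 37C in low oxygen, then lysed with saponin/Triton-X containing SYBR Green and read by fluorescence.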
The depositor's hits bear a star; i = inactive; ! = a repeat was not active; [ ] = remark or other dose. The sample as a whole holds a higher share of hits than the screen did. Potency is the fitted concentration of half-maximal effect.

SMILES	Pf Dd2 growth
COc1cccc(CNC2(Cc3cc(-c4ccc(F)cc4)on3)COC2)c1	i
CCOC(=O)c1[nH]c2c(c1Cc1ccccc1C)C(=O)CC(c1ccccc1)C2 (stereo unspecified)	8.9µM*
COCC(=O)NC1CCC12CCN(S(=O)(=O)c1ccc(C#N)cc1)CC2 (stereo unspecified)	-11%
COc1ccc2c(c1)c(=O)c(C(=O)c1ccc(C)cc1)cn2Cc1ccccc1F	13µM*
CCOc1cc2c(cc1OCC)C(CC(=O)O)N(C(=O)Nc1ccccc1C(F)(F)F)CC2 (stereo unspecified)	27%
O=C(c1ccccc1)N1CCC(Oc2cccnc2)C1 (stereo unspecified)	24%
c1ccc2ncc(CNC[C@H]3Cn4c(-c5ccc6c(c5)OCCO6)cnc4CO3)cc2c1	-3%[44.1 µM]
O=C(NCCCN1CCCC1=O)C1Cn2cccc2C(=O)N1Cc1cccnc1 (stereo unspecified)	4%
CC(C)(C)n1nnnc1C1CC2(CCOCC2)C(=O)N1Cc1ccc(F)cc1Cl (stereo unspecified)	-17%
Cc1ccc(C)c(-n2nc(-c3c(C)nc4scc(CC(=O)N5CCOCC5)n4c3=O)cc2C)c1	i
COc1ccc(CNC(=O)CC[C@H]2CNC(=O)[C@H]3NCC[C@H]3N2C)cc1	8%[44.1 µM]
CC(c1cccs1)N(C)C(=O)c1cccc(Cl)c1 (stereo unspecified)	i
Cc1nc(C2CCCN(C(=O)CCC(C)C)C2)cc(N2CCCC2)n1 (stereo unspecified)	-28%
CC(C)(C)OC(=O)N1CCC(c2c(C(=O)NCc3cccs3)cnn2-c2cccc(F)c2)CC1	7.9µM*
O=C(NC1CCCN(c2cc(-c3ccccc3)[nH]n2)C1)c1nccc2ccccc12 (stereo unspecified)	i
COc1ccc(C2CC(=O)N(Cc3ccc(F)cc3)c3ccccc3S2)cc1OC (stereo unspecified)	22%
COc1cc(NC(=O)CN2C(=O)c3ccccc3Sc3ccc(C(=O)N4CCCC4)cc32)cc(OC)c1	7.9µM*
CC(C)Oc1ccc(CNC(=O)C2(Cc3cccnc3)CCCCC(=O)N2)cc1 (stereo unspecified)	i
Cc1cc(C)cc(NC2=N[C@H]3[C@@H](O)[C@H](O)C[C@H](C(=O)NCc4cccs4)[C@H]3S2)c1	13%[44.1 µM]
COc1ccc(-c2cc(C[C@H]3CNCC[C@H]3CC(=O)NCc3ccccc3OC)no2)cc1	10µM*
CNC(=O)c1ccc(CNc2nc(CCN)nc3sc(C)c(C)c23)o1	10µM*
COc1cccc(N2C(=O)NC(=NC3CCCCC3)C23CCCN(CC2CCCCC2)C3)c1 (stereo unspecified)	13µM*
O=C(c1cccnc1)N1CCn2ncc(C(=O)N3CCOCC3)c2C1	28%
CCC(=O)N1CCC2(CC1)CC(N(Cc1ccccc1)C1CC1)CCO2 (stereo unspecified)	-20%
Cc1cc(-c2ccc(C)c(S(=O)(=O)NC3CCCCC3)c2)on1	i
SMILES	Pf Dd2 growth
CCc1ccc(NC(=O)Cn2c(N3CCN(c4ccccc4)CC3)nc(C)cc2=O)cc1	i
CC(C)Oc1ccc(C(=O)N2CCN(CCc3ccccn3)CC2)cc1	9%
Cc1nnc(-c2cc(-c3cnn(C)c3)ccn2)n1-c1ccccc1	-18%[44.1 µM]
Cc1cc(N2CCN(C)C3(CCNC(=O)CC3)C2)nc(N2CCCCC2)n1 (stereo unspecified)	-22%
CC(C)CNC(=O)c1cc(C2CC2)nc2onc(C3CCCNC3)c12 (stereo unspecified)	-23%
Cc1noc(C)c1-c1cc2c(cc(C)n2C)c(-c2ccccc2)n1	i
CCOc1ccc(-n2c(C)nc3cc(C(=O)NCCC4=CCCCC4)ccc32)cc1	-7%
CC(C)(C)OC(=O)N1CCC(c2c(C(=O)NCCN3CCC(Cc4ccccc4)CC3)cnn2-c2ccc(F)cc2)CC1	1.6µM*
C[S+](=O)([O-])c1ccc(-c2nccc3c(=O)cc(-c4ccncc4)oc23)cc1	i
Cc1cccc(NC(=O)C(=O)NCC(c2cccnc2)N2CCN(Cc3ccccc3)CC2)c1 (stereo unspecified)	7.9µM*
CCc1ccc2nc(N(CCN(CC)CC)C(=O)c3cccs3)sc2c1	-10%
CN1C(=O)c2cccn2CC1C(=O)NCc1cccc(F)c1 (stereo unspecified)	-22%
Cc1cc(NC(=O)Cn2c(-c3cccc(Cl)c3)nc(C)c(CCO)c2=O)no1	-19%
COc1cccc(CNC(=O)[C@@H]2C[C@@H](O)CN2C2CCN(C(=O)c3cccc(OC)c3)CC2)c1	-11%
CCc1nccc(CN2CCCC(CC3CC3)(C(=O)O)C2)n1 (stereo unspecified)	-8%
CCn1cc(CN2CCN(C(=O)Cc3cccs3)CC2)ccc1=O	20%
COc1ccc(C(=O)N(C)Cc2ccccc2C(F)(F)F)cc1	-1%[44.1 µM]
Cc1nnn2c(C(=O)NCc3ccc(Cl)nc3)cccc12	i
COCCOC1CCOC2(CCN(C(=O)Nc3ccccc3F)CC2)C1 (stereo unspecified)	13µM*
Cc1cccc(C(=O)N2CCc3cc(CNC(=O)c4ccnn4C)ccc32)c1	i
COc1ccccc1-c1cc(C(=O)N2CCN(c3ncccn3)CC2)c2cnn(C)c2n1	-17%
Cc1cc(-c2ccc(C)c(S(=O)(=O)NCC3CCN(Cc4ccccc4F)CC3)c2)on1	i
Cc1ccc(NC(=O)CCn2ccn3nc4c(c3c2=O)CCCC4)c(C)c1	i
COC(=O)[C@H](Cc1ccc(OC)cc1)NC(=O)[C@H]1CN(C(C)=O)CCN1S(=O)(=O)c1ccccc1	-26%
CCc1ccc(Cn2c(CNS(=O)(=O)c3ccc(C)c(C)c3)nc3cccnc32)cc1	-15%
SMILES	Pf Dd2 growth
CCCOc1ccc(CNC(=O)CC2CCOCC2)cc1	22%
CC(C)(C)OC(=O)N1CC(c2ccccc2)C1	i
CCC(C)Nc1ncnc2c1CN(C1CCNCC1)C(=O)CN2C (stereo unspecified)	6%
COc1ccc(CNC(=O)C[C@@H]2CCNC[C@@H]2Cc2cc(-c3ccc(OC)cc3)on2)cc1	-2%
O=C1c2c(nc(COc3cc(F)cc(F)c3)n2Cc2ccccc2)NCCN1Cc1ccccc1	-21%
CCCNC(=O)Cn1ccn2nc(-c3ccc(F)cc3)c(CO)c2c1=O	-23%
CCCc1nnc([C@H]2CCN(Cc3ccc(NC(C)=O)cc3)C2)o1	i
CCC(O)c1cc2c(cc1NC(=O)c1cccc(Br)c1)OCCO2 (stereo unspecified)	11µM*
CCC(C)NC(=O)N1CC(c2nc(CCOCC3CC3)no2)C1 (stereo unspecified)	8%
CCOCCC(=O)N1CCCC(c2cc(N3CCOCC3)nc(C)n2)C1 (stereo unspecified)	-17%
CN(CC(=O)N1CCC(C)(c2noc(C3CC3)n2)CC1)S(=O)(=O)c1cccs1	18%
CC(=O)C1=C(c2ccc(Cl)c(Cl)c2)N(C(C)=O)n2cnnc2S1	1.1µM*
CN(C)[C@@H]1CN(C(=O)c2ccccc2Cl)C[C@H]1CO	-6%
Cc1c(C(=O)OC2CCCCCC2)[nH]c2c1C(=O)CC(c1ccccc1Cl)C2 (stereo unspecified)	10µM*
Cc1ccc(C2=NC3(CCN(C(=O)CSc4ccccc4)CC3)ON2)cc1	i
CC1(C(=O)Nc2cccc(Cl)c2)CCCCC(=O)N1 (stereo unspecified)	-14%
Cn1nccc1-c1cccc(CCOc2cnc3c(ccn3CC(=O)O)c2)c1	i
Cc1ccc(-n2c(=O)c3cccnc3n2CC(=O)Nc2ccc(C)cc2Cl)cc1	-8%
O=C(COc1ccccc1)N[C@H]1[C@H](O)[C@H](O)C[C@@H]1c1ccc(N2CCOCC2)nc1	-6%[44.1 µM]
COc1cccc([S+](=O)([O-])N2CC(Oc3ccc(F)cc3C)C2)c1	2%
CCc1nc2c(c(-c3ccc(Cl)cc3)n1)CN([S+](C)(=O)[O-])CC2	-19%[44.1 µM]
COc1ccccc1/C=C/CN1CCCC(CCC(=O)Nc2ccccc2F)C1 (stereo unspecified)	8.9µM*
COc1ccc(-n2ncc(C(=O)NCCc3ccsc3)c2C2CCN(C(=O)OC(C)(C)C)CC2)cc1	-27%
